# According to PubChem BioAssay:
# The source made the active and inactive calls.
# How the values were obtained:
# [1] = binders of probe aFSTL3 on microarray, primary screen, stem cell growth factor project, biochemical, small-molecule microarray, fluorescence 635/667 (AID 1064); details: higher = more signal;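 note: measures binding of the biotinylated anti-FSTL3 antibody to printed compounds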
# [2] = binders from COS7 lysate, DM2A8 probe, primary screen, torsin A project, cell lysate, small-molecule microarray, fluorescence 635/667 (AID 1065); details: higher = more signal, COS7 lysate expressing mutant human TOR1A
# [3] = binders of probe aFGF2 on microarray, primary screen, stem cell growth factor project, biochemical, small-molecule microarray, fluorescence 635/667 (AID 1067); details: higher = more signal;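 note: measures binding of biotinylated aFGF2 protein to printed compounds on slides; z-score merges feature fluorescence and signal-to-noise across triplicate slides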
# [4] = binders of probe aFGF10 on microarray, primary screen, stem cell growth factor project, biochemical, small-molecule microarray, fluorescence 635/667 (AID 1071); details: higher = more signal;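 note: score merges 667 nm spot intensity and signal to noise from triplicate slides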
# [5] = target: Neurogenic locus notch homolog protein 2 (Homo sapiens) (UniProt Q04721); assay: Notch2 binders on small-molecule microarrays, primary screen, biochemical, small-molecule microarray, 635 nm fluorescence, stem cell growth factors (AID 1073); details: Notch2 binding, higher = more signal
# [6] = target: Pro-neuregulin-1, membrane-bound isoform (Homo sapiens) (UniProt Q02297); assay: NRG1 binders on small-molecule microarrays, primary screen, psychiatric disease protein project, biochemical, small-molecule microarray, fluorescence 635/667 (AID 1075); details: NRG1 binding, 635 nm fluorescence, higher = more signal;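 note: score combines 667 nm spot fluorescence with signal to noise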
# [7] = system: Neuregulin-1 EGF-like domain; assay: binders of neuregulin-1 EGF-like domain, primary screen, biochemical, small-molecule microarray, 635 nm fluorescence (AID 1081); details: small-molecule microarray binding, higher = more signal;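 note: binding of the protein to compounds printed on small-molecule microarray slides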
# [8] = FRG1 promoter luciferase signal modulators, primary screen, FRG1 inhibition for FSHD, cell-based, C2C12 myotubes, firefly/Renilla luciferase, luminescence (AID 1084); details: higher = more signal, called active from +8 up or from −8 down
# [9] = binders of probe aFST on microarray, primary screen, stem cell growth factor project, biochemical, small-molecule microarray, fluorescence 635/667 (AID 1086); details: higher = more signal;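 note: score merges 667 nm fluorescence with signal-to-noise of each printed compound spot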
# [10] = binders of probe aHhip on microarray, primary screen, stem cell growth factor project, biochemical, small-molecule microarray, fluorescence 635/667 (AID 1087); details: higher = more signal;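 note: score merges spot fluorescence at 667nm with spot signal to noise ratio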
# [11] = system: PRMT1 (protein arginine N-methyltransferase 1); assay: PRMT1 binders on small-molecule microarrays, primary screen, biochemical, small-molecule microarray, 635 nm fluorescence (AID 1088); details: small-molecule microarray binding, higher = more signal;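 note: binding of Prmt1 protein to compounds spotted on small-molecule microarray slides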
# [12] = yeast growth modulation, basal conditions, primary screen, YJM789 clinical isolate, OD600, 24 h (AID 1089);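 note: growth of clinical yeast isolate S. cerevisiae YJM 789 seeded 1000 cells per well; test concentration not given here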; details: S. cerevisiae YJM789 growth, higher = more signal, called active from +8 up or from −8 down
# [13] = fission yeast growth modulation, primary screen, strain 972, OD600, 24 h, no modulator (AID 1090);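 note: basal condition with compound alone and no growth modifier present; test concentration not given here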; details: S. pombe 972 growth, higher = more signal, called active from +8 up or from −8 down
# [14] = S. cerevisiae growth modulation with rapamycin, primary screen, strain BY4716, OD600, 96 h (AID 1091); details: higher = more signal, called active from +8 up or from −8 down; note: test concentration not given here
# [15] = target: Torsin-1A-interacting protein 2 (Homo sapiens) (UniProt Q8NFQ8); assay: LULL1 binders on small-molecule microarray, primary screen, cell lysate, human LULL1 lysate, 635/667 nm fluorescence (AID 1092); details: hLULL1 lysate binding, 635 nm fluorescence, higher = more signal;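 note: probe is lysate of COS7 cells overexpressing human LULL1; score merges per-feature 667 nm fluorescence with signal-to-noise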
# [16] = E. coli growth modulation, two-sided OD650, primary screen, E. coli filamentation project, strain DRC41, 24 h (AID 1093); details: OD650, 24 h, higher = more signal, called active from +8 up or from −8 down;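 note: MC1000 strain lacking acrAB efflux and sulA so SOS filamentation is blocked; test concentration not given here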
# [17] = small-molecule microarray binders of probe aLefty2, primary screen, biochemical, biotinylated probe, 635/667 nm fluorescence (AID 1094); details: higher = more signal;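 note: score merges spot fluorescence near 667 nm with spot signal-to-noise ratio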
# [18] = system: Noggin (protein binding on small-molecule microarray); assay: Noggin binders on small-molecule microarray, primary screen, biochemical, 635/667 nm fluorescence (AID 1095); details: 635 nm fluorescence, higher = more signal;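 note: score merges 667 nm feature fluorescence with signal to noise over triplicate slides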
# [19] = target: Neurogenic locus notch homolog protein 3 (Homo sapiens) (UniProt Q9UM47); assay: NOTCH3 binders on small-molecule microarray, primary screen, biochemical, 635/667 nm fluorescence (AID 1096); details: NOTCH3 binding, 635 nm fluorescence, higher = more signal
# [20] = small-molecule microarray binders of probe aEGFR, primary screen, biochemical, biotinylated probe, 635/667 nm fluorescence (AID 1097); details: higher = more signal;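 note: probe is a biotinylated anti-EGFR antibody binding compounds printed on slides; score combines fluorescence near 667 nm and signal to noise of each spot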
# Neurogenic locus notch homolog protein 2 (Homo sapiens), sequence (Q04721 whole entry, looked up, canonical isoform): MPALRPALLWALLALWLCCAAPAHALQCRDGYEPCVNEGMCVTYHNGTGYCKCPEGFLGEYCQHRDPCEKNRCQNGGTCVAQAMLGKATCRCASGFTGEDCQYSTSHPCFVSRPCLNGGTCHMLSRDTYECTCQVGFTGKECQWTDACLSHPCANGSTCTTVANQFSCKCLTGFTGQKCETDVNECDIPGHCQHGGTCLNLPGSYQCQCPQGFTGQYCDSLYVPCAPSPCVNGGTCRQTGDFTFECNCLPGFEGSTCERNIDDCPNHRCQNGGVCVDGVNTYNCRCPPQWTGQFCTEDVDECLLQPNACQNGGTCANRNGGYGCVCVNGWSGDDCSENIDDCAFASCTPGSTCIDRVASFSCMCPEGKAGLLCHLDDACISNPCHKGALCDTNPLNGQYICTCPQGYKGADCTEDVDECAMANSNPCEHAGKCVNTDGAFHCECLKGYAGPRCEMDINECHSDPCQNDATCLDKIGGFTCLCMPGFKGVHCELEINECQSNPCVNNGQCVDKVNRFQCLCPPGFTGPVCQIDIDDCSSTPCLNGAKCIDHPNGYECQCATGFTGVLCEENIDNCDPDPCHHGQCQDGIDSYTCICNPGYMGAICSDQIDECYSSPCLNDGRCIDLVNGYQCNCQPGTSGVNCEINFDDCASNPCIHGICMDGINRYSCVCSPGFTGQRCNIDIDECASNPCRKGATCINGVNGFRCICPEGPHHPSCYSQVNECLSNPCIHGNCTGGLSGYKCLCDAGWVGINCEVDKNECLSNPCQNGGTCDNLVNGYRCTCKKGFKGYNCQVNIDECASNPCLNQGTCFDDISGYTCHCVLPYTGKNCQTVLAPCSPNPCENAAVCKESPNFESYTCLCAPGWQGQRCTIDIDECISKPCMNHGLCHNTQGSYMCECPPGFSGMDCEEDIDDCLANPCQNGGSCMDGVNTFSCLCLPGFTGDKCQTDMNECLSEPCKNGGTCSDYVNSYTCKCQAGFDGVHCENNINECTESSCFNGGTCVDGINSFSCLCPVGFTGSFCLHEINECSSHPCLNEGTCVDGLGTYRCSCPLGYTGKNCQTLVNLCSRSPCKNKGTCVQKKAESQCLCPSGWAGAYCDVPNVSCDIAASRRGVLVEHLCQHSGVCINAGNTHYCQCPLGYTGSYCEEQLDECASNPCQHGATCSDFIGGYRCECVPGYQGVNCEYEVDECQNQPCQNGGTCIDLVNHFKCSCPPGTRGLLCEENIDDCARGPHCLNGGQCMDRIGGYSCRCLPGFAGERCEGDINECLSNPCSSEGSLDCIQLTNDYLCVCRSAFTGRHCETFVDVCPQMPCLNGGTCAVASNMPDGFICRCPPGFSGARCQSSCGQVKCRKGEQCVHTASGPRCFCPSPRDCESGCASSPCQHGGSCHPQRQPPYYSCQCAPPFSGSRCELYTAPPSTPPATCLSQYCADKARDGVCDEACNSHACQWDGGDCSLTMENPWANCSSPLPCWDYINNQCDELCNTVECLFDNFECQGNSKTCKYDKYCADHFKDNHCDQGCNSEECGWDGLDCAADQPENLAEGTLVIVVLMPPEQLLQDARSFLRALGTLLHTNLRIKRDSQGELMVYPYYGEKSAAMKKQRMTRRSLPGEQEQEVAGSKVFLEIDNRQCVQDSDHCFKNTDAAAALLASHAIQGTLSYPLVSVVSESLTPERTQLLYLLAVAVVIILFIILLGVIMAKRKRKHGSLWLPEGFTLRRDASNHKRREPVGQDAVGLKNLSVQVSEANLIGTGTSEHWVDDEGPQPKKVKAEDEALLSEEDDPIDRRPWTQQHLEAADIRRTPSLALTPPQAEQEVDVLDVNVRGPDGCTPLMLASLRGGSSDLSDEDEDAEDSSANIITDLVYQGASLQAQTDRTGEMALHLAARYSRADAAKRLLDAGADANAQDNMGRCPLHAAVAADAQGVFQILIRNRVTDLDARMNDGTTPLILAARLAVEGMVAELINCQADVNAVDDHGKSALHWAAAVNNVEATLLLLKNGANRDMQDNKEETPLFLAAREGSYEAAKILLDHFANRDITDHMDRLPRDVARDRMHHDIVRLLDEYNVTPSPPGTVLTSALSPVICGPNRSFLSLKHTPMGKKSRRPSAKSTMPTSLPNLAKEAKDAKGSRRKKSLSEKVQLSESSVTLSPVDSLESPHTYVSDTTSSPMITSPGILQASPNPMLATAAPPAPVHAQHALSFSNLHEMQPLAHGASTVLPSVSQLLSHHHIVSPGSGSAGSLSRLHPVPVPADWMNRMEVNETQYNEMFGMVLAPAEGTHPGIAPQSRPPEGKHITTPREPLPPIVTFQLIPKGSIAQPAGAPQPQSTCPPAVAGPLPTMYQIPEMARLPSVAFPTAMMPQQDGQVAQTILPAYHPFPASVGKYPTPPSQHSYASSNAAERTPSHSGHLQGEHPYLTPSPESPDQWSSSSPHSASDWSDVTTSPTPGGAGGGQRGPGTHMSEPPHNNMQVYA
# Pro-neuregulin-1, membrane-bound isoform (Homo sapiens), sequence (Q02297 whole entry, looked up, the tested form may be a part, canonical isoform): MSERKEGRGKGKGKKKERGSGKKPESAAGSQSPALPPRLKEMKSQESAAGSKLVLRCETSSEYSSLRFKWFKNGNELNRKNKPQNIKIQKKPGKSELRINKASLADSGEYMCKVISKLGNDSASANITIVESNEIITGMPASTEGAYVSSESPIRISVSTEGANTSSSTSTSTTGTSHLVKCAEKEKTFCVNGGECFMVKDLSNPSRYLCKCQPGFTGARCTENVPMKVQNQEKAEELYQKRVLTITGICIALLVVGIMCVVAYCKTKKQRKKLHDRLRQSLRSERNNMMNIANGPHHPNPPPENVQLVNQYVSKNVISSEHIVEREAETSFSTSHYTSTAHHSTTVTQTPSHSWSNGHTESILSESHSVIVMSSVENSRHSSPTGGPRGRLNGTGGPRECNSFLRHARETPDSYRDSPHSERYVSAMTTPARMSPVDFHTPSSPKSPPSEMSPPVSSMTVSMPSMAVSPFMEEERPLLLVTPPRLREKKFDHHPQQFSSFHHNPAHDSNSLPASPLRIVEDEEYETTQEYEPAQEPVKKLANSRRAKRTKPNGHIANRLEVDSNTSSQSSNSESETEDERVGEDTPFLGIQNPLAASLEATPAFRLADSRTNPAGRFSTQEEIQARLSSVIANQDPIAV
# Torsin-1A-interacting protein 2 (Homo sapiens), sequence (Q8NFQ8 whole entry, looked up): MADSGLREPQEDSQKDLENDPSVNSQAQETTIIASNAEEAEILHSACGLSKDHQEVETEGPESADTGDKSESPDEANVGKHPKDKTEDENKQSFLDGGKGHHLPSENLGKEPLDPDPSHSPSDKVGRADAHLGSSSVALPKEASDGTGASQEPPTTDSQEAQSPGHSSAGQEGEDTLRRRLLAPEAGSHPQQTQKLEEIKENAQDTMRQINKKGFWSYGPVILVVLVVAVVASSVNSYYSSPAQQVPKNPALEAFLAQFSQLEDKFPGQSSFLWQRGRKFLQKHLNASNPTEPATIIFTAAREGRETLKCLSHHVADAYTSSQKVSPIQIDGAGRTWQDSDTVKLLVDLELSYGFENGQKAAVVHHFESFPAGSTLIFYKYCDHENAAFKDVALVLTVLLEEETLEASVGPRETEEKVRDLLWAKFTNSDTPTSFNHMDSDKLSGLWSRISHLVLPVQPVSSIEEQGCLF
SMILES,composite z-score [1],composite z-score [2],composite z-score [3],composite z-score [4],composite z-score [5],composite z-score [6],composite z-score [7],z-score [8],composite z-score [9],composite z-score [10],composite z-score [11],z-score [12],z-score [13],z-score [14],composite z-score [15],z-score [16],composite z-score [17],composite z-score [18],composite z-score [19],composite z-score [20]
C=CCOCC1CN2[C@@H](CC[C@@H](C)[C@@H]2c2ccc(Br)cc2)C(=O)O1 (stereo not given in full),-0.155,0.0527,-0.16,-0.204,-0.619,-0.391,-0.479,-0.0613 (inactive),-0.546,-0.0994,-0.149,-0.349 (inactive),-0.592 (inactive),0.338 (inactive),-0.581,0.415 (inactive),-0.296,0.167,-0.405,-0.0953
CCOC(=O)[C@H](CC(C)C)NC(=O)CCC1CC(OC(=O)NCc2ccc3c(c2)OCO3)CC2(CCCC(COC(=O)NCCc3ccc(Cl)cc3)O2)O1 (stereo not given in full),-0.549,-0.08,-0.129,0.744,0.331,1.1,0.993,0.924 (inactive),-0.0845,-0.0237,1.3,-1.06 (inactive),-0.571 (inactive),-1.81 (inactive),1.39,0.544 (inactive),-0.0615,0.553,0.951,0.065
COC(=O)[C@H](C)NC(=O)CCC1CC(OC(=O)NCc2cccc3ccccc23)CC2(CCCC(COC(=O)NCCC(C)C)O2)O1 (stereo not given in full),-0.478,0.151,-0.167,0.0257,0.0502,0.543,1.02,1.5 (inactive),0.0638,-0.264,0.651,-0.518 (inactive),-1.07 (inactive),-0.642 (inactive),1.84,0.384 (inactive),-0.205,0.352,0.504,-0.112
CCC1=NOC(CCC2CC(OC(=O)NCc3cccc4c3OCO4)CC3(CCCC(COC(=O)NCCc4ccc(Cl)cc4)O3)O2)C1 (stereo not given),-0.281,0.0253,0.0388,0.88,0.0241,1.44,1.12,1.24 (inactive),-0.0353,-0.0994,0.616,-0.57 (inactive),0.232 (inactive),0.407 (inactive),1.59,0.812 (inactive),-0.186,0.379,-0.165,-0.125
CC(CCN1CCCCc2nc(C)c(C)cc21)=NO[C@H](C)c1cn([C@@H]2COC[C@H]2O)nn1,-0.565,2.25,-0.126,0.517,1.11,0.172,1.18,0.227 (inactive),0.462,-0.0772,1.19,0.565 (inactive),1.07 (inactive),0.601 (inactive),0.967,0.681 (inactive),0.0636,1.51,0.486,0.267
CCN1C(=O)[C@H]2[C@H]3[C@H](O)[C@H](O)CC(=NO[C@@H]4O[C@H](COC(C)=O)[C@@H](OC(C)=O)[C@H](OC(C)=O)[C@H]4OC(C)=O)[C@@H]3CC[C@H]2C1=O,-0.665,0.588,-0.0319,0.794,0.948,0.357,1,0.186 (inactive),0.054,-0.0994,1.29,0.461 (inactive),0.208 (inactive),0.47 (inactive),1.05,1.16 (inactive),0.015,0.597,1.03,0.0091
CCOC(=O)[C@H](Cc1ccccc1)NC(=O)CCC1CC(OC(=O)NCc2ccc3c(c2)OCO3)CC2(CCCC(COC(=O)NCCCN3CCCC3=O)O2)O1 (stereo not given in full),-0.578,0.163,-0.0001,0.377,1.06,0.503,0.85,1.5 (inactive),0.827,-0.248,1.55,-0.395 (inactive),0.0418 (inactive),-0.0655 (inactive),2.08,0.187 (inactive),-0.117,0.579,1,-0.02
COC(=O)CC=C[C@@H](C)[C@@H](C=NOC(C)CN1CCCCc2nc(C)c(C)cc21)NS(=O)(=O)c1ccc(C)cc1 (stereo not given in full),0.061,0.751,-0.0422,0.471,0.318,-0.279,-0.776,0.511 (inactive),0.38,0.0735,0.63,-1.12 (inactive),0.22 (inactive),0.121 (inactive),-0.137,0.86 (inactive),0.0768,0.52,0.265,-0.0836
CC(C)[C@@H](OCc1ccccc1)[C@H](C)C=NOC[C@@H](O)[C@H]1O[C@@H]2OC(C)(C)O[C@@H]2[C@H]1O,-0.365,0.116,-0.198,0.492,0.25,0.125,0.361,0.417 (inactive),0.307,-0.0645,0.763,0.87 (inactive),1.05 (inactive),0.821 (inactive),0.758,0.517 (inactive),-0.132,1.07,0.676,-0.0828
COCCNC(=O)OCC1CCCC2(CC(OC(=O)NCc3cccc4ccccc34)CC(CCC(=O)N[C@@H](C)C(=O)OC)O2)O1 (stereo not given in full),-0.486,0.0192,-0.0692,0.662,0.668,0.737,1.03,-1.43 (inactive),0.311,-0.0994,1.55,1.48 (inactive),1.4 (inactive),2.67 (inactive),1.29,0.22 (inactive),-0.145,1.18,1.05,-0.0978
